The whole screen tested about 5,500 compounds, of which about 2,000 (36%) were called active. Not shown: some 18% with an inconclusive outcome. Rule as the data show it: active = normalized growth mostly below about 0.91 (no sharp cut-off); inconclusive = no clear call, values can overlap the other calls; inactive = mostly above about 0.92. The list shows a part of the results.
Assay: chemical genetic growth profiling, strain panel (AID 1159580);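 also: tested at 20 µM; growth read once vehicle control cultures reached saturation at 30 °C; 1 = growth at the plate median or of vehicle wells; lower values mean less growth of the strain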
Details: growth OD
[1] = S. cerevisiae deletion strains, locus YAL013W, strain DEP1, active compounds read low
[2] = S. cerevisiae deletion strains, locus YBR229C, strain ROT2, active compounds read low
[3] = S. cerevisiae deletion strains, locus YDL101C, strain DUN1, active compounds read low
[4] = S. cerevisiae deletion strains, locus YDL134C, strain PPH21, active compounds read low
[5] = S. cerevisiae deletion strains, locus YDR150W, strain NUM1, active compounds read low
[6] = S. cerevisiae deletion strains, locus YEL061C, strain CIN8, active compounds read low
[7] = S. cerevisiae deletion strains, locus YGR078C, strain PAC10, active compounds read low
[8] = S. cerevisiae deletion strains, locus YHR030C, strain SLT2, active compounds read low
[9] = S. cerevisiae deletion strains, locus YHR087W, strain rtc3, active compounds read low
[10] = S. cerevisiae deletion strains, locus YJR043C, strain POL32, active compounds read low
[11] = S. cerevisiae deletion strains, locus YJR075W, strain HOC1, active compounds read low
[12] = S. cerevisiae deletion strains, locus YLR039C, strain RIC1, active compounds read low
[13] = S. cerevisiae deletion strains, locus YLR058C, strain SHM2 (second series), active compounds read low
[14] = S. cerevisiae deletion strains, locus YLR085C, strain ARP6, active compounds read low
[15] = S. cerevisiae deletion strains, locus YLR262C, strain YPT6, active compounds read low
[16] = S. cerevisiae deletion strains, locus YML094W, strain GIM5, active compounds read low
[17] = S. cerevisiae deletion strains, locus YMR219W, strain ESC1, active compounds read low
[18] = S. cerevisiae deletion strains, locus YMR263W, strain SAP30, active compounds read low
[19] = S. cerevisiae deletion strains, locus YMR307W, strain GAS1, active compounds read low
[20] = S. cerevisiae deletion strains, locus YNL153C, strain GIM3, active compounds read low
[21] = S. cerevisiae deletion strains, locus YNL298W, strain CLA4 (second series), active compounds read low
[22] = S. cerevisiae deletion strains, locus YNL322C, strain KRE1, active compounds read low
[23] = S. cerevisiae deletion strains, locus YNR030W, strain Alg12, active compounds read low
[24] = S. cerevisiae deletion strains, locus YPL055C, strain LGE1, active compounds read low
[25] = S. cerevisiae deletion strains, locus YPL241C, strain CIN2, active compounds read low
[26] = S. cerevisiae deletion strains, locus YPR135W, strain CTF4, active compounds read low
[27] = S. cerevisiae deletion strains, locus YCL061C, strain MRC1, active compounds read low
[28] = S. cerevisiae strains, strain wild type, active compounds read low

Measured: normalized growth

O=[N+]([O-])c1ccc(Oc2c(Cl)cccc2Cl)c(Cl)c1Oc1c(Cl)cccc1Cl
inactive: [1] 0.98 | [2] 0.981 | [3] 0.95 | [4] 0.993 | [5] 0.992 | [6] 0.998 | [7] 0.984 | [8] 0.956 | [9] 1.04 | [10] 0.961 | [11] 1.04 | [12] 0.902 | [13] 0.991 | [14] 0.976 | [15] 0.949 | [16] 1.01 | [17] 1 | [18] 1.01 | [19] 1.02 | [20] 0.986 | [21] 0.953 | [22] 0.987 | [23] 0.969 | [24] 1 | [25] 0.961 | [26] 0.901

COc1ccc(Br)c(-c2nnc(-c3ccccc3[N+](=O)[O-])o2)c1
inactive: [1] 0.993 | [2] 1.01 | [3] 0.985 | [5] 0.943 | [6] 0.973 | [7] 1.02 | [8] 0.964 | [9] 1.02 | [10] 0.955 | [11] 0.975 | S. cerevisiae deletion strains, locus YKL190W, strain CNB1, active compounds read low 1.01 | [12] 1.07 | [13] 1.02 | [14] 0.953 | [15] 1.06 | [16] 1 | [17] 1.01 | [18] 0.978 | S. cerevisiae deletion strains, locus YNL128W, strain TEP1, active compounds read low 1.04 | [20] 1 | [21] 0.985 | [22] 1.01 | [23] 1 | [24] 0.953 | [25] 0.977 | [26] 1.07

O=[N+]([O-])c1cccnc1Oc1ccc(Cl)cc1
inactive: [1] 0.94 | [2] 0.939 | [4] 0.973 | [5] 0.917 | [6] 0.977 | [9] 0.93 | [11] 0.933 | [13] 0.95 | [14] 0.789 | [16] 0.937 | [17] 0.954 | [18] 0.936 | [21] 0.858 | [23] 0.906 | [24] 0.959 | [25] 0.935 | [28] 0.917
active: [27] 0.895 | [3] 0.875 | [7] 0.886 | [8] 0.543 | [10] 0.886 | [12] 0.657 | [15] 0.707 | [20] 0.919 | [22] 0.933 | [26] 0.613

CN1CCCC1c1cccnc1 (stereo not given)
inactive: [1] 0.987 | S. cerevisiae deletion strains, locus YAL040C, strain CLN3, active compounds read low 0.984 | S. cerevisiae deletion strains, locus YCL061C, strain MRC1 (second series), active compounds read low 0.981 | [5] 0.981 | S. cerevisiae deletion strains, locus YDR363W, strain ESC2, active compounds read low 1.02 | S. cerevisiae deletion strains, locus YER002W, strain NOP16, active compounds read low 0.994 | [19] 1.03 | [20] 0.986 | S. cerevisiae deletion strains, locus YNL175C, strain NOP13, active compounds read low 0.992 | S. cerevisiae deletion strains, locus YNL197C, strain WHI3, active compounds read low 0.995 | S. cerevisiae deletion strains, locus YNL224C, strain SQS1, active compounds read low 0.991 | [22] 0.98 | S. cerevisiae deletion strains, locus YOR083W, strain WHI5 (second series), active compounds read low 0.988 | [24] 1 | [25] 0.984

COc1ccccc1NC(=S)NCCC(=O)O
inactive: [1] 1.01 | [2] 1 | [27] 1 | [3] 0.985 | [5] 0.955 | [6] 0.991 | [7] 0.995 | [8] 1.03 | [9] 0.986 | S. cerevisiae deletion strains, locus YJL187C, strain SWE1, active compounds read low 1.01 | [11] 1.03 | [12] 1.03 | [13] 1.01 | [14] 1.03 | [15] 1.02 | [16] 0.963 | [17] 1.01 | [18] 0.989 | [20] 0.996 | [21] 1.02 | [22] 0.999 | [23] 1.01 | [24] 0.919 | [25] 1.07 | [26] 0.984 | [28] 1.01

Source: PubChem BioAssay AID1159580 (chemical genetic matrix, 2015)
